{"source": "paper PMC4336329", "about": "(PLoS ONE, 2015)", "note": "Screen size: about 310,000 compounds; about 14,000 (4.5%) showed an effect of 50% or more. The effect is printed as a negative number. The full list was thinned out, with strong results kept by preference.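 Note: peak tail current of the secondary pulse compared with the same well before compound.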", "data": [{"biological_target": "human ether-à-go-go-related gene (hERG) potassium channel (human, UniProt Q12809)", "sequence (Q12809 whole entry, looked up)": "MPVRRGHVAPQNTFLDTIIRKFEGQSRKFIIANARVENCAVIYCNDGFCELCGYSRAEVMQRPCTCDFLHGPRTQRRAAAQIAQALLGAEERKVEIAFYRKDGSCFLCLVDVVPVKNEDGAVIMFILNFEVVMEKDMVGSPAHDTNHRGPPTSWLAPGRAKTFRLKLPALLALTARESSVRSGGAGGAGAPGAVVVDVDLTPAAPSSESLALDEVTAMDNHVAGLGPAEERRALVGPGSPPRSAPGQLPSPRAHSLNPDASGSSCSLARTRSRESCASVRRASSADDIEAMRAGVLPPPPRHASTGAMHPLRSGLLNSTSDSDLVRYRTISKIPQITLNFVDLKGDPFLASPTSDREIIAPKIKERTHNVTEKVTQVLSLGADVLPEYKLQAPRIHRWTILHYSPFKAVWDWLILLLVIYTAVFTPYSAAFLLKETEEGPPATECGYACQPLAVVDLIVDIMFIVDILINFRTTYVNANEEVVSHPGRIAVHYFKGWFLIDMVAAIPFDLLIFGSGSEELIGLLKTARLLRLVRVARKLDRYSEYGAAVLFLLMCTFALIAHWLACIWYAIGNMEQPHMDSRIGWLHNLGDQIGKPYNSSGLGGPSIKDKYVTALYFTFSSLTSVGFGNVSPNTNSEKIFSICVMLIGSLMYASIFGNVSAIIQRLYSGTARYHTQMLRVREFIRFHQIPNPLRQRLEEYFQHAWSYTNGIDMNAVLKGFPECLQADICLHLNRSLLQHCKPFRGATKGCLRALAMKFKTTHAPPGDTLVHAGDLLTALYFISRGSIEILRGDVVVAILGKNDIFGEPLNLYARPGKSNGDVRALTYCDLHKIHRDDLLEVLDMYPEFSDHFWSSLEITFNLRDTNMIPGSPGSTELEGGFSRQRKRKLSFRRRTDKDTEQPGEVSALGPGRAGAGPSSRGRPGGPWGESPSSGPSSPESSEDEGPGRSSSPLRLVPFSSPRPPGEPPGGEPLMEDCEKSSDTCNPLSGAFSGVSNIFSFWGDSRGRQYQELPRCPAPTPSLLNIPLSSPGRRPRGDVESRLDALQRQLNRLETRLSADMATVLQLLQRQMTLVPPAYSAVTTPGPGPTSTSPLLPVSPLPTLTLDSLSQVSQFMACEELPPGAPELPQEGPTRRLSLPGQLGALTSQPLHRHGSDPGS", "assay": "primary screen, population patch clamp on CHO cells stably expressing hERG; higher = less effect of the substance", "units": {"hERG current change (%, negative = inhibition) at 10uM": "%"}, "values": [{"smiles": "Cc1cc(N2CCN(c3ccc(F)cc3)CC2)nc(-c2ccccc2)n1", "hERG current change (%, negative = inhibition) at 10uM": -13.7}, {"smiles": "CCOC(=O)c1cccc(NC(=O)/C=C/c2cccc([N+](=O)[O-])c2)c1", "hERG current change (%, negative = inhibition) at 10uM": -15.4}, {"smiles": "CCOc1ccc(CCNC(=O)COC(=O)c2ccc(S(=O)(=O)N3CCCC3)cc2)cc1OCC", "hERG current change (%, negative = inhibition) at 10uM": 25.7}, {"smiles": "CCN(CC)CCOC(c1ccccc1)c1ccc(C)cc1.Cl", "note": "(stereo not shown)", "hERG current change (%, negative = inhibition) at 10uM": -73}, {"smiles": "Cc1ccccc1CN1C(=O)[C@@H]2Cc3c([nH]c4ccccc34)C(C)(C)N2C1=O", "hERG current change (%, negative = inhibition) at 10uM": 19}, {"smiles": "O=C(Cc1ccccc1)N/N=C/c1cccnc1", "hERG current change (%, negative = inhibition) at 10uM": 20.3}, {"smiles": "CCCCN(CC)CCCNC(=O)C1CCN(c2ncnc3c2sc2cccc(F)c23)CC1", "hERG current change (%, negative = inhibition) at 10uM": -70.3}, {"smiles": "COc1ccc(F)cc1C(=O)C1CCCN(Cc2cccn2-c2cccnc2)C1", "note": "(stereo not shown)", "hERG current change (%, negative = inhibition) at 10uM": -47}, {"smiles": "O=C(COC(=O)C1CCN(c2ccc(C(F)(F)F)cn2)CC1)c1ccc(F)cc1", "hERG current change (%, negative = inhibition) at 10uM": -0.831}, {"smiles": "CCN1C(=O)c2cccc3c(NC(=O)c4ccccc4)ccc1c23", "hERG current change (%, negative = inhibition) at 10uM": 9.37}, {"smiles": "Cc1ccc(NS(=O)(=O)c2ccc(C(=O)N3CC(C)OC(C)C3)cc2)cc1", "note": "(stereo not shown)", "hERG current change (%, negative = inhibition) at 10uM": 14.2}, {"smiles": "Cc1cc(=O)oc2cc(OCC(=O)N3CCN(C(=O)c4ccco4)CC3)ccc12.Cl", "hERG current change (%, negative = inhibition) at 10uM": -32.6}, {"smiles": "COc1ccc(CNC(=O)C2CCN(c3nc(OC)nc(OC)n3)CC2)cc1", "hERG current change (%, negative = inhibition) at 10uM": -65.1}, {"smiles": "O=c1c2cc([N+](=O)[O-])cc([N+](=O)[O-])c2[nH]n1-c1ccccc1", "hERG current change (%, negative = inhibition) at 10uM": 17.2}, {"smiles": "Cc1nn(Cc2ccccc2Cl)c2sc(C(=O)NCCCn3ccnc3)cc12", "hERG current change (%, negative = inhibition) at 10uM": -82.6}, {"smiles": "Cc1cccc(OCC(O)CN2CC3(C)CC2CC(C)(C)C3)c1", "note": "(stereo not shown)", "hERG current change (%, negative = inhibition) at 10uM": -67.6}, {"smiles": "Cn1c(=O)cc(OCC(=O)N2CCN(C3CCCCC3)CC2)c2ccccc21", "hERG current change (%, negative = inhibition) at 10uM": -18.6}, {"smiles": "Cc1ccc(NC(=O)CCC(=O)c2cccs2)cc1F", "hERG current change (%, negative = inhibition) at 10uM": 2.31}, {"smiles": "OCCC1CN(Cc2cnc(-c3ccc(Cl)cc3)nc2)CCN1C1CCCCC1", "note": "(stereo not shown)", "hERG current change (%, negative = inhibition) at 10uM": -73.6}, {"smiles": "Cl.Fc1ccc(C(OCCN2CCN(CCCc3ccccc3)CC2)c2ccc(F)cc2)cc1", "hERG current change (%, negative = inhibition) at 10uM": -77.4}, {"smiles": "Cc1ccc(CN2CCN(C(=O)CCc3ccccc3)CC2)cc1", "hERG current change (%, negative = inhibition) at 10uM": -19.1}, {"smiles": "C/C(=N\\NC(=O)c1cccc(Br)c1)c1ccc(Br)cc1", "hERG current change (%, negative = inhibition) at 10uM": 16}, {"smiles": "CC(C)(C)OC(=O)N[C@@H](CC(=O)OCc1ccccc1)C(=O)O", "hERG current change (%, negative = inhibition) at 10uM": 10.9}, {"smiles": "N#CCC(=O)Nc1ccc(C(=O)NCC2(N3CCOCC3)CCCCC2)cc1", "hERG current change (%, negative = inhibition) at 10uM": 7.48}, {"smiles": "CCC(=O)Nc1ccc2c(c1)nc(CCN1CCN(c3ccccn3)CC1)n2C", "hERG current change (%, negative = inhibition) at 10uM": -18.3}, {"smiles": "CCCN(CCC)CCCNC(=S)Nc1ccc2nc3n(c(=O)c2c1)CCCCC3", "hERG current change (%, negative = inhibition) at 10uM": 6.36}, {"smiles": "O=C(CSc1nnc(-c2ccncc2)o1)Nc1nncs1", "hERG current change (%, negative = inhibition) at 10uM": 15.5}, {"smiles": "Clc1ccc(CN2CCCCCCC2)cc1Cl", "hERG current change (%, negative = inhibition) at 10uM": 3.83}, {"smiles": "Cc1ccc(-c2nn(-c3ccccc3)cc2C(=O)NCC2CCCO2)cc1", "note": "(stereo not shown)", "hERG current change (%, negative = inhibition) at 10uM": -25.8}, {"smiles": "Cn1nc(C(=O)NCC2CCCO2)c2ccccc2c1=O", "note": "(stereo not shown)", "hERG current change (%, negative = inhibition) at 10uM": -3}, {"smiles": "COc1ccc(-c2nc(NC(=O)CCNC(=O)c3ccco3)sc2C)cc1", "hERG current change (%, negative = inhibition) at 10uM": -11.1}, {"smiles": "COc1ccc(-c2noc(N3CCC(C(=O)NCc4ccccc4Cl)CC3)n2)cc1", "hERG current change (%, negative = inhibition) at 10uM": -11.9}, {"smiles": "CCC1(c2ccccc2)NC(=O)N(CC(=O)Nc2ccccc2C(=O)NC2CCCC2)C1=O", "note": "(stereo not shown)", "hERG current change (%, negative = inhibition) at 10uM": -53.8}, {"smiles": "Cc1cc(NC(=O)C2CCCN(S(=O)(=O)c3c(C)noc3C)C2)no1", "note": "(stereo not shown)", "hERG current change (%, negative = inhibition) at 10uM": -0.534}, {"smiles": "Cc1c(C#N)c(NC(=O)c2ccccc2)n(Cc2ccccc2)c1C", "hERG current change (%, negative = inhibition) at 10uM": 2.21}, {"smiles": "CCc1ccc2c(c1)C(c1cccs1)=NNC(c1cccnc1)=N2", "hERG current change (%, negative = inhibition) at 10uM": -48.6}, {"smiles": "O=C(CSc1nnc(-c2cccc(S(=O)(=O)N3CCOCC3)c2)n1C1CCCCCC1)NCc1ccccc1", "hERG current change (%, negative = inhibition) at 10uM": -17.5}, {"smiles": "Cc1ccc(-c2cc(C(=O)N3CCN(C4CCS(=O)(=O)C4)CC3)c3ccccc3n2)cc1", "note": "(stereo not shown)", "hERG current change (%, negative = inhibition) at 10uM": -60.7}, {"smiles": "CN(C(=O)COC(=O)C1CCN(S(=O)(=O)c2cccs2)CC1)c1ccccc1", "hERG current change (%, negative = inhibition) at 10uM": -14.1}, {"smiles": "CC(C)(C)c1csc(NC(=O)c2ccc3nccnc3c2)n1", "hERG current change (%, negative = inhibition) at 10uM": -57.2}, {"smiles": "CC(NC(=S)Nc1ccccc1Cl)C(c1cccs1)N1CCCC1", "note": "(stereo not shown)", "hERG current change (%, negative = inhibition) at 10uM": -10.2}, {"smiles": "COC(=O)NCC(c1cccnc1)N1CCN(c2ccccc2)CC1", "note": "(stereo not shown)", "hERG current change (%, negative = inhibition) at 10uM": -13.3}, {"smiles": "COc1ccc(-c2nn(-c3ccccc3)cc2CNCc2cccnc2)c(F)c1", "hERG current change (%, negative = inhibition) at 10uM": -28.1}, {"smiles": "Cc1c(Nc2nc3ccccc3nc2NS(=O)(=O)c2ccccc2)c(=O)n(-c2ccccc2)n1C", "hERG current change (%, negative = inhibition) at 10uM": -67.1}, {"smiles": "c1cn(CCCNc2ncnc3nc[nH]c23)cn1", "hERG current change (%, negative = inhibition) at 10uM": 8.93}, {"smiles": "O=C(Nc1cccc(-n2cccn2)c1)C1CCCN(Cc2ccccc2F)C1", "note": "(stereo not shown)", "hERG current change (%, negative = inhibition) at 10uM": -30.4}, {"smiles": "COC(=O)C1=C(O)/C(=C\\c2ccc(CNC(=O)C(=O)Nc3ccc(C)c(C)c3)o2)N=C1C", "hERG current change (%, negative = inhibition) at 10uM": -17.8}, {"smiles": "CCCCC(=O)Nc1ccc(NC(=O)c2ccco2)cn1", "hERG current change (%, negative = inhibition) at 10uM": 10.1}, {"smiles": "O=C(O)/C=C/C(=O)Nc1ccc(Cl)cc1C(=O)c1ccccc1", "hERG current change (%, negative = inhibition) at 10uM": -7.6}, {"smiles": "Cc1ccc(-c2c(C(=O)N/N=C/C3CC=CCC3)nnn2-c2nonc2N)cc1", "note": "(stereo not shown)", "hERG current change (%, negative = inhibition) at 10uM": 20.5}, {"smiles": "Br.O=C(CN1CCCCC1)c1cccc(Br)c1", "hERG current change (%, negative = inhibition) at 10uM": 7.58}, {"smiles": "Cc1cc2c(N=NC(=O)C3CC3c3ccccc3)c(O)[nH]c2cc1Br", "note": "(stereo not shown)", "hERG current change (%, negative = inhibition) at 10uM": 0.687}, {"smiles": "Cc1cc(C(=O)NCC(=O)OCC(=O)NCC2CCCO2)ccc1[N+](=O)[O-]", "note": "(stereo not shown)", "hERG current change (%, negative = inhibition) at 10uM": 15.3}, {"smiles": "Nn1c(SCc2cccc(Cl)c2)nnc1-c1ccncc1", "hERG current change (%, negative = inhibition) at 10uM": -2.64}, {"smiles": "COc1ccc(CNC(=O)CN(Cc2ccc(Cl)cc2)S(=O)(=O)c2ccccc2)cc1", "hERG current change (%, negative = inhibition) at 10uM": -12.5}]}]}
